According to the supplement of paper PMC12350171:
Counter-ions that a name gives are not always drawn.

tested on: Salmonella enterica typhimurium; assay: growth AUC normalised to DMSO control (fraction of control); higher = less growth inhibition, active = hit call of the paper; conditions: 20 µM;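 active = AUC significantly below DMSO controls by Student t-fit with adjusted P under 0.01; inactive = not significantly reduced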
Procedure, shortened: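 For the AUC endpoint, growth curves were integrated by the trapezoidal rule up to the exponential-to-stationary transition and normalised to DMSO controls on the same plate. The curves came from OD578 readings taken hourly for 24 h, in three biological replicates. Pathogens had been passaged anaerobically twice and inoculated at an OD578 of 0.01 into pre-reduced mGAM plates carrying 20 μM compound and 1% DMSO, sealed with breathable membranes. Medium for Haemophilus parainfluenzae also contained hemin and NAD.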

| SMILES | growth AUC normalised to DMSO control |
| --- | --- |
| C=CCC1(CC(C)C)C(=O)NC(=O)NC1=O [Butalbital] | 1 (inactive) |
| CC1C=CC=CCCC=CC=CC=CC=CC(OC2OC(C)C(O)C(N)C2O)CC2OC(O)(CC(O)C(O)CCC(O)CC(O)CC(O)CC(=O)OC(C)C(C)C1O)CC(O)C2C(=O)O (configuration not stated) [Nystatine] | 0.992 (inactive) |
| O=C(CCCN1CCC2(CC1)C(=O)NCN2c1ccccc1)c1ccc(F)cc1 [Spiperone] | 0.978 (inactive) |
| COc1ccc(OC)c(C(O)C(C)N)c1 (configuration not stated) [Methoxamine hydrochloride] | 1.01 (inactive) |
| CC(C)(C)NCC(O)c1cc(Cl)c(N)c(Cl)c1 (configuration not stated) [Clenbuterol hydrochloride] | 0.958 (inactive) |
| COc1ccc(CN2CCNCC2)c(OC)c1OC [Trimetazidine dihydrochloride] | 0.989 (inactive) |
| CC[N+]1(C)CCCC(OC(=O)C(O)(c2ccccc2)c2ccccc2)C1 (configuration not stated) [Pipenzolate bromide] | 0.993 (inactive) |
| NCC(O)c1ccc(O)cc1 (configuration not stated) [Octopamine hydrochloride] | 1 (inactive) |
| CC(=O)NC1CCSC1=O (configuration not stated) [Citiolone] | 1.01 (inactive) |
| O=[N+]([O-])O[C@@H]1CO[C@H]2[C@@H]1OC[C@@H]2O [Isosorbide mononitrate] | 1.01 (inactive) |
| C=C1C[C@@H]2[C@H](CC[C@]3(C)C(=O)CC[C@@H]23)[C@@]2(C)C=CC(=O)C=C12 [Exemestane] | 0.985 (inactive) |
| O=c1c2ccccc2[se]n1-c1ccccc1 [Ebselen] | 0.987 (inactive) |
